From the OligoGym collection

biological target: PEG10; assay: pooled miR-30 sensor sort-seq; sequence = guide strand; settings: shRNA
Further: reference of the scale not given here.

Question: For TTCTCTGGGAGGTCTTCTGGGC, which sensor-assay potency score (higher = more potent) is on record?
Answer: -0.944

Question: Which sensor-assay potency score (higher = more potent) does the source give for TTGATCTCTTCAGAGAGCTCGT here?
Answer: 0.178

Question: For TTCCACTTGCTCTCGAAGGGTG, which sensor-assay potency score (higher = more potent) is on record?
Answer: -0.417

Question: With TTTGGCAACCTCTCGCCTCTGA as the sequence, how does the sensor-assay potency score (higher = more potent) read?
Answer: -0.158

Question: TCTTTCTTTTTCTTCCTGCGTC was tested. Which sensor-assay potency score (higher = more potent) did it give?
Answer: -0.141

Question: Which sensor-assay potency score (higher = more potent) does the source give for TTAAGTTGTTGATCTCTTCAGA here?
Answer: -0.104

Question: For TAGTTGTGCATCAGGTAGTGGG, which sensor-assay potency score (higher = more potent) is on record?
Answer: -0.718

Question: How did the sensor-assay potency score (higher = more potent) turn out when TTGCCATCGAACTTCTCTGGGA was run?
Answer: -0.275

biological target: PEG3; assay: as above; settings: shRNA

Question: With TTGTGTTGAGGTCTTCGCTGGT as the sequence, how does the sensor-assay potency score (higher = more potent) read?
Answer: 0.119

Question: For TAATCTCTCTGATACTCGCTGA, which sensor-assay potency score (higher = more potent) is on record?
Answer: -0.226

Question: How did the sensor-assay potency score (higher = more potent) turn out when ATAACCTCTAGCATGAATCTTC was run?
Answer: -0.113

Question: With TTCACTGACAGCCACACTGTGG as the sequence, how does the sensor-assay potency score (higher = more potent) read?
Answer: -0.755

Question: How did the sensor-assay potency score (higher = more potent) turn out when TTATAGTATGACTCTTCTGAGA was run?
Answer: -1.1

Question: With TTGATCGTGAATCGAGCCCTTC as the sequence, how does the sensor-assay potency score (higher = more potent) read?
Answer: -0.255

Question: With TTTGTCATCAGGGTCATCCTTC as the sequence, how does the sensor-assay potency score (higher = more potent) read?
Answer: 0.301

Question: How did the sensor-assay potency score (higher = more potent) turn out when TTATCATCTGACATTCTGGGGA was run?
Answer: 0.23

Question: How did the sensor-assay potency score (higher = more potent) turn out when TTGATCTTCACCTTCTTCTGGG was run?
Answer: 0.701

Question: With TTTCTTTTTAGCACGAGCCTTC as the sequence, how does the sensor-assay potency score (higher = more potent) read?
Answer: -0.635

Question: TTCAATGAAATGTCCTTCCAGT was tested. Which sensor-assay potency score (higher = more potent) did it give?
Answer: 0.297

Question: With TTCTTCTACCTGAATCTCTTGA as the sequence, how does the sensor-assay potency score (higher = more potent) read?
Answer: 0.127

biological target: PELI3; assay: as above; settings: shRNA

Question: Which sensor-assay potency score (higher = more potent) does the source give for ATCATGTGTATACTCCACTATG here?
Answer: -1.35

Question: For TTGCTAGAGGCATCGAAGCCAG, which sensor-assay potency score (higher = more potent) is on record?
Answer: -0.912

Question: TACACATTCCCACAGACCGAGA was tested. Which sensor-assay potency score (higher = more potent) did it give?
Answer: -1.66

Question: TCAATCATGTTCTCTGTGGAGC was tested. Which sensor-assay potency score (higher = more potent) did it give?
Answer: -0.446

Question: With TGTCTGTGTCGCTATCATGTGT as the sequence, how does the sensor-assay potency score (higher = more potent) read?
Answer: -0.284

Question: For ATTGGTGGTCAGTCCATCCATC, which sensor-assay potency score (higher = more potent) is on record?
Answer: -0.798

Question: Which sensor-assay potency score (higher = more potent) does the source give for TGGAACATGTCTGTGTCGCTAT here?
Answer: 0.131

Question: With TGTATACTCCACTATGACCGAG as the sequence, how does the sensor-assay potency score (higher = more potent) read?
Answer: -0.429

Question: Which sensor-assay potency score (higher = more potent) does the source give for ATCATGTTCTCTGTGGAGCGGC here?
Answer: -0.826

Question: TCTGTGTCGCTATCATGTGTAT was tested. Which sensor-assay potency score (higher = more potent) did it give?
Answer: -0.903

Question: How did the sensor-assay potency score (higher = more potent) turn out when AAGTCAATCATGTTCTCTGTGG was run?
Answer: -0.484

Question: With TATCATGTGTATACTCCACTAT as the sequence, how does the sensor-assay potency score (higher = more potent) read?
Answer: -0.135

biological target: PEX11G; assay: as above; settings: shRNA

Question: For AAGAGTCGCAAGATGGTCCTGC, which sensor-assay potency score (higher = more potent) is on record?
Answer: 0.55

Question: With TTCAGCAGCATCCACAGGGACC as the sequence, how does the sensor-assay potency score (higher = more potent) read?
Answer: -1.68

Question: How did the sensor-assay potency score (higher = more potent) turn out when AACCAGAACTCCACCAACCAGC was run?
Answer: -1.17

Question: TTGGGTGGACACCACCAACAGA was tested. Which sensor-assay potency score (higher = more potent) did it give?
Answer: -1.13

Question: How did the sensor-assay potency score (higher = more potent) turn out when TAGTGTAGACAAACATGGCCAG was run?
Answer: -0.684

Question: With CAGAACTCCACCAACCAGCTGG as the sequence, how does the sensor-assay potency score (higher = more potent) read?
Answer: -1.04

Question: With TTGCTTAGTGTAGACAAACATG as the sequence, how does the sensor-assay potency score (higher = more potent) read?
Answer: -1.38

Question: Which sensor-assay potency score (higher = more potent) does the source give for TTTCAGCAGCATCCACAGGGAC here?
Answer: -0.746
